This passage reports log2 fold change results from the supplement of paper PMC10849652.

The full data set covers some 8,800 targets. This sample favours those with a hit. About 0.5% of all pairs of compound and target were hits.

UniProt P14314, sequence (P14314 whole entry, looked up): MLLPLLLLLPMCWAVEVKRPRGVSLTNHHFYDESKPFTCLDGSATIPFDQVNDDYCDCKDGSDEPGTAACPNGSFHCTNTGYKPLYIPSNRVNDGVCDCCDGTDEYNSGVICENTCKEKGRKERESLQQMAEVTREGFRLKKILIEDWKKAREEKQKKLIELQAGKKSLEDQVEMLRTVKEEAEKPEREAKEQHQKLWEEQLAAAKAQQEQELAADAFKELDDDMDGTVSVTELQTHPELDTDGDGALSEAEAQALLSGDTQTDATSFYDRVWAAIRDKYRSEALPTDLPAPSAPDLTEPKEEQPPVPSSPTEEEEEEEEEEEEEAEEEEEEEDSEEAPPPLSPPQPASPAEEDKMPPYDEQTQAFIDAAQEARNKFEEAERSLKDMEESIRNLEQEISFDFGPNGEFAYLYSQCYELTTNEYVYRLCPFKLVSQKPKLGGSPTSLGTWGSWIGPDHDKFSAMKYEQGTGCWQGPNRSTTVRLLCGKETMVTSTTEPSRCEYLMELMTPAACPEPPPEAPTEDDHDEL
UniProt P09884, sequence (P09884 whole entry, looked up): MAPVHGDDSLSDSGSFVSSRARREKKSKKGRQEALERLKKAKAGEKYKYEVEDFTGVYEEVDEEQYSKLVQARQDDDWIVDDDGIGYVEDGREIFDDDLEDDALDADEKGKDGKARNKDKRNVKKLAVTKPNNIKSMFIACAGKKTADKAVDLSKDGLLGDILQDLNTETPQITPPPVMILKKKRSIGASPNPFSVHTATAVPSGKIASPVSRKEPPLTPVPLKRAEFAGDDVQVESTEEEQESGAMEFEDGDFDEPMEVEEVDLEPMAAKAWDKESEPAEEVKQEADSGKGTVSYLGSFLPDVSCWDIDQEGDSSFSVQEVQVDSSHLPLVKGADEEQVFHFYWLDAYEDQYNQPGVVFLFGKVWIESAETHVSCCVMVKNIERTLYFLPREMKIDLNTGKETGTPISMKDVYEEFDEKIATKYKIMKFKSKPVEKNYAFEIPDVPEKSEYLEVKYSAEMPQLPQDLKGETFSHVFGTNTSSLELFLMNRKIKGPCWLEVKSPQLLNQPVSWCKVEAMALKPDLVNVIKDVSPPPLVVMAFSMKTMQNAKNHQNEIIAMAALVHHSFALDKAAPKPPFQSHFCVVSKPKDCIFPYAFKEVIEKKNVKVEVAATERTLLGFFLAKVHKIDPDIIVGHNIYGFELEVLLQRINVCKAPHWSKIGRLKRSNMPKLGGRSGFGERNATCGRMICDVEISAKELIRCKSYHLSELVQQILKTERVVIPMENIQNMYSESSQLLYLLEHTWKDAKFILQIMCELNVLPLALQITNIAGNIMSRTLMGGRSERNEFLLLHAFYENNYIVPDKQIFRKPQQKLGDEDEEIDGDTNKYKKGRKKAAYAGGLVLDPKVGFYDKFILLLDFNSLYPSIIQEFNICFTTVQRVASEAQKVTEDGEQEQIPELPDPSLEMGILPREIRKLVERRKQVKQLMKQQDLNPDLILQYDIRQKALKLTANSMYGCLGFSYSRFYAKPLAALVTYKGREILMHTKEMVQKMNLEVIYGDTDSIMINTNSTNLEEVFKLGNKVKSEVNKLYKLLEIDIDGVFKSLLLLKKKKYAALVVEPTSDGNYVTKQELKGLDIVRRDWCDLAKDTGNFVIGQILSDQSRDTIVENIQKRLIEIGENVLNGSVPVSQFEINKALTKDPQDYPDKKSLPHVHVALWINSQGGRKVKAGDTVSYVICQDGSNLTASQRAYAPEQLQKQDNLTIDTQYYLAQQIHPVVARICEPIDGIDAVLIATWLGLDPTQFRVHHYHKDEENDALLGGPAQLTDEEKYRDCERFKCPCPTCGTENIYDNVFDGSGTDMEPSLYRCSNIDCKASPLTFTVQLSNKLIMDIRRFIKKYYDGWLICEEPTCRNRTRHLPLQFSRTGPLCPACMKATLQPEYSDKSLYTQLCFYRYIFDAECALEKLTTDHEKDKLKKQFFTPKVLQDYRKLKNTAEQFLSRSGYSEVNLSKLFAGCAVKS
UniProt Q9Y2I7, sequence (Q9Y2I7 whole entry, looked up): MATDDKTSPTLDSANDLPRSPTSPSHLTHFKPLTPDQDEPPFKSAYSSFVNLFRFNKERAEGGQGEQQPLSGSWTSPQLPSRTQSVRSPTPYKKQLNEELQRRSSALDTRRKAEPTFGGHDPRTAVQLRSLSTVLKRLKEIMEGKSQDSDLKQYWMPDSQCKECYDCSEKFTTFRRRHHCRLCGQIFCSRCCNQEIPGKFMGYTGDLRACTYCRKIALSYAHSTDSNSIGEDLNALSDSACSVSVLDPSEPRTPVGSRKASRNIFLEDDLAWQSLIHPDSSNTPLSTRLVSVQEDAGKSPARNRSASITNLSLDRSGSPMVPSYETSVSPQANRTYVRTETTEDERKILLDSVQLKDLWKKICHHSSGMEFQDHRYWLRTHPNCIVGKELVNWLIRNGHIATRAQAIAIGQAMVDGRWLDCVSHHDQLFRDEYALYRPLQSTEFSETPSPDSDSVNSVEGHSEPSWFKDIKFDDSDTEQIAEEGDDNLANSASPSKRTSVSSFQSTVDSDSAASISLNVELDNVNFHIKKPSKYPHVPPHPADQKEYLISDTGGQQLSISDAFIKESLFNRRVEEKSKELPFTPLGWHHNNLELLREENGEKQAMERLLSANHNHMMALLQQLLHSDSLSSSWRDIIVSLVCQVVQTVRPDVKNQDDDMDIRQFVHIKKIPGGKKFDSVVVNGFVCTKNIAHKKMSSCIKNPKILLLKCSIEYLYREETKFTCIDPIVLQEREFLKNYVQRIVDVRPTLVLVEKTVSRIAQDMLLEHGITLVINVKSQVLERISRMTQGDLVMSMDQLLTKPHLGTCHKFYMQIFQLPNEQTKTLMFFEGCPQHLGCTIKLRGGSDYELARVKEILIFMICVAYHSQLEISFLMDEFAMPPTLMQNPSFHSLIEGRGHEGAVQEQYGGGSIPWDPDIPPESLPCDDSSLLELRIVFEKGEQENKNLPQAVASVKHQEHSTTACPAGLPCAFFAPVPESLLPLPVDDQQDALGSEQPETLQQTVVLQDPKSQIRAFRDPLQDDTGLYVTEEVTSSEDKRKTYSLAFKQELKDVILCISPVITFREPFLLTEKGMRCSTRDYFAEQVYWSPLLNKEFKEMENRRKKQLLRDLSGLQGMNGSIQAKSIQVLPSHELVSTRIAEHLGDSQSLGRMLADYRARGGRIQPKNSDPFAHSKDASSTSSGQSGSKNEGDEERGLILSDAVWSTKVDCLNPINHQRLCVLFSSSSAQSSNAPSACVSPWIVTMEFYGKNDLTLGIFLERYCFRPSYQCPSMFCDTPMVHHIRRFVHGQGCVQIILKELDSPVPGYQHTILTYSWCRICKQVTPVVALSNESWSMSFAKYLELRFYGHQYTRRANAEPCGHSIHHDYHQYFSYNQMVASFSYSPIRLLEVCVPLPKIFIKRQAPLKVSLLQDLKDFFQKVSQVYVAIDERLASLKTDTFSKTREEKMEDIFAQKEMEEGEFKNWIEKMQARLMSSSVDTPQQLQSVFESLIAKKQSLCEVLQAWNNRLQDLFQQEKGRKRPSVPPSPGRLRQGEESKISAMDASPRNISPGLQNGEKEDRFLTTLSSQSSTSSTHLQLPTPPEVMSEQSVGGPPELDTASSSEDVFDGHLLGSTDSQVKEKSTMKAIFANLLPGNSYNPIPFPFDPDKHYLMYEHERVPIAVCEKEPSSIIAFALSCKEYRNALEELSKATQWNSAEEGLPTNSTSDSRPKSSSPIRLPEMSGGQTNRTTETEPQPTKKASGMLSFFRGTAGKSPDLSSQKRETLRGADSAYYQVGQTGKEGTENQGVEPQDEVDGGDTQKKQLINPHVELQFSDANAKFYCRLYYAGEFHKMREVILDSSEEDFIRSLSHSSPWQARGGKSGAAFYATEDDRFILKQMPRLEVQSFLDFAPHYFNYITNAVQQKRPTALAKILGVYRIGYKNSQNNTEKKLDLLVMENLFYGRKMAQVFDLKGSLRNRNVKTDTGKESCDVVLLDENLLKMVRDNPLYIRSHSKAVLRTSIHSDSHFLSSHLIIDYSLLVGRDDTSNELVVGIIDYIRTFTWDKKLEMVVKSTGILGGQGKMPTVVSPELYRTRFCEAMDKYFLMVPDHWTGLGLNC
UniProt P17706, sequence (P17706 whole entry, looked up): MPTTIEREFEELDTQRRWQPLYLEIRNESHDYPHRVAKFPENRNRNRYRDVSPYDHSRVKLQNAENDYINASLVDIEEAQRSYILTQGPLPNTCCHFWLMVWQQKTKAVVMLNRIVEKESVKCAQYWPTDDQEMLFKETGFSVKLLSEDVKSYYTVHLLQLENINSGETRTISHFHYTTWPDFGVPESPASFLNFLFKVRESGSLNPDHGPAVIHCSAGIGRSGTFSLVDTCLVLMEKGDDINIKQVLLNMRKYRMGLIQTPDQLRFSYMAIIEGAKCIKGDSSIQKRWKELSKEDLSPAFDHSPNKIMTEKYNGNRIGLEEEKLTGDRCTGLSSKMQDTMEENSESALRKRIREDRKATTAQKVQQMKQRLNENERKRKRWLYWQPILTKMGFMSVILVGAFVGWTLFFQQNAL
UniProt Q9P215, sequence (Q9P215 whole entry, looked up): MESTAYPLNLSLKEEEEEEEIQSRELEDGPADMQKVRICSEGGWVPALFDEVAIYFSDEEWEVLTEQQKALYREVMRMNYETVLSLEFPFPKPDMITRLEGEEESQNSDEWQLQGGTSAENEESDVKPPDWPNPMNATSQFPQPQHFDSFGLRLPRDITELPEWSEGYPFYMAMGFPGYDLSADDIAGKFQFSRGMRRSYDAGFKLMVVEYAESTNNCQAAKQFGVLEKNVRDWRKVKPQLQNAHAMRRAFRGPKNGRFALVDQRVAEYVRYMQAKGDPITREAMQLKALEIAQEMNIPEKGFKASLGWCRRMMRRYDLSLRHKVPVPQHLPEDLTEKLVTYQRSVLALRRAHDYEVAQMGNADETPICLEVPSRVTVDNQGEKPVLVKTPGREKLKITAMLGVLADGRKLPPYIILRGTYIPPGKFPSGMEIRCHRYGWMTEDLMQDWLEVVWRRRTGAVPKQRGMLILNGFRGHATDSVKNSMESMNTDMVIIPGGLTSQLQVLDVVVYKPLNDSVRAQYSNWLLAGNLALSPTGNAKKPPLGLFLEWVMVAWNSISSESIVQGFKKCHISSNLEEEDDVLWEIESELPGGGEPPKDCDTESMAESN

Compound in the first test: Cn1cc(CNCC2CCN(c3ncc(C(=O)NO)cn3)CC2)c2ccccc21 [quisinostat]
As to the kind of experiment: log2 fold change, soluble protein after heating vs DMSO (PISA); higher = thermal stabilisation; K562 lysate, 10 uM; active = over 0.2 and 3.5 SD of the protein, either way, in both replicates (recomputed). Summed up:
(§1)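 Quantification was by TMTpro 16plex LC-MS/MS with equalised channel sums, applied to the supernatant after 21,000xg for 90 min. Samples were crude K562 extract at 1 mg/mL protein in PBS pH 7.4 with 1 mM MgCl2, treated with 10 μM compound for 30 min, heated for 3 min across 48°C-58°C, pooled and brought to 0.5% NP-40 at 4°C. Values are log-two fold changes in thermal stability relative to solvent controls, from duplicates.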
As to PRAME (UniProt P78395), the log2 fold change is -0.081 (inactive).
Turning to PWP2 (UniProt Q15269), the log2 fold change was -0.056 (inactive).
With POLA1 (UniProt P09884), the log2 fold change is -0.028 (inactive).
Regarding PCIF1 (UniProt Q9H4Z3), the log2 fold change is 0.019 (inactive).
The same measure, in the same setting: in the case of PGLS (UniProt O95336) it was 0.017 (inactive).
Consider PRKCSH isoform 2 (UniProt P14314), for which the log2 fold change is -0.157 (inactive).
Regarding PIP4K2B (UniProt P78356), the log2 fold change is -0.017 (inactive).
PPP1R8 (UniProt Q12972): the log2 fold change is -0.023 (inactive).
As for POLD1 (UniProt P28340), the log2 fold change was 0.01 (inactive).
With PIKFYVE (UniProt Q9Y2I7), the log2 fold change was -0.014 (inactive).
For the target PPP2CA (UniProt P67775), the log2 fold change is 0.185 (inactive).
For the target PLA2G4B isoform 6 (UniProt P0C869), the log2 fold change is -0.671 (active).
On to PCBP2 isoform 3 (UniProt Q15366), for which the log2 fold change is 0.044 (inactive).
As to PWP1 (UniProt Q13610), the log2 fold change was 0.068 (inactive).
Still for that read-out and setting: in the case of PPP3CA isoform 2 (UniProt Q08209) it was -0.051 (inactive); in that of PMS1 (UniProt P54277), -0.086 (inactive); in that of PIK3R1 (UniProt P27986), -0.027 (inactive).
In the case of PKN1 isoform 2 (UniProt Q16512), the log2 fold change was 0.102 (inactive).
On the same count and under the same terms, to PTPN2 (UniProt P17706) belongs -0.067 (inactive).
PIK3R2 (UniProt O00459): the log2 fold change is -0.04 (inactive).
Turning to PIK3CB (UniProt P42338), the log2 fold change is -0.05 (inactive).
On to PRMT7 (UniProt Q9NVM4), for which the log2 fold change was -0.041 (inactive).
As for PRKCSH (UniProt K7ELL7), the log2 fold change is 0.04 (inactive).
In the case of PHGDH (UniProt O43175), the log2 fold change is -0.032 (inactive).
As to PRKACB isoform 2 (UniProt P22694), the log2 fold change was -0.033 (inactive).
Turning to PTP4A1 (UniProt Q93096), the log2 fold change was 0.151 (inactive).
As for PIP5K1A (UniProt Q99755), the log2 fold change was -0.165 (inactive).
Same read-out and setting: to PFAS (UniProt O15067) belongs -0.037 (inactive); to PIGO (UniProt Q8TEQ8), -0.119 (inactive).
Turning to PRKCSH (UniProt P14314), the log2 fold change was 0.088 (inactive).
Turning to PCBP3 (UniProt P57721), the log2 fold change was -0.004 (inactive).
As for POGK (UniProt Q9P215), the log2 fold change was -0.086 (inactive).
On the same count and under the same terms, to PMPCA (UniProt Q10713) belongs -0.041 (inactive); to PLIN2 (UniProt Q99541), -0.031 (inactive); to POLR2M (UniProt P0CAP2), -0.015 (inactive).
PDCD6IP (UniProt Q8WUM4): the log2 fold change was 0.001 (inactive).
For the target PCF11 (UniProt O94913), the log2 fold change is -0.004 (inactive).
Turning to PLXND1 (UniProt Q9Y4D7), the log2 fold change was -0.093 (inactive).
On to PPP4R2 (UniProt Q9NY27), for which the log2 fold change is -0.009 (inactive).

Compound in another test: Cn1cncc1[C@@](N)(c1ccc(Cl)cc1)c1ccc2c(c1)c(-c1cccc(Cl)c1)cc(=O)n2C [tipifarnib]
The description is as above. The procedure, abridged:
as §1
As to PRAME (UniProt P78395), the log2 fold change was -0.007 (inactive).
Still for that read-out and setting: in the case of PWP2 (UniProt Q15269) it was 0.004 (inactive); in that of POLA1 (UniProt P09884), -0.001 (inactive).
With PCIF1 (UniProt Q9H4Z3), the log2 fold change is 0.015 (inactive).
As for PGLS (UniProt O95336), the log2 fold change was -0.013 (inactive).
As for PRKCSH isoform 2 (UniProt P14314), the log2 fold change is -0.081 (inactive).
On the same count and under the same terms, to PIP4K2B (UniProt P78356) belongs -0.007 (inactive); to PPP1R8 (UniProt Q12972), 0.013 (inactive); to POLD1 (UniProt P28340), -0.011 (inactive).
Consider PIKFYVE (UniProt Q9Y2I7), for which the log2 fold change was -0.035 (inactive).
The same measure, in the same setting: to PPP2CA (UniProt P67775) belongs 0.024 (inactive).
On to PLA2G4B isoform 6 (UniProt P0C869), for which the log2 fold change was 0.022 (inactive).
As for PCBP2 isoform 3 (UniProt Q15366), the log2 fold change is 0.005 (inactive).
The same measure, in the same setting: to PWP1 (UniProt Q13610) belongs 0.017 (inactive); to PPP3CA isoform 2 (UniProt Q08209), 0.037 (inactive); to PMS1 (UniProt P54277), 0.058 (inactive).
For the target PIK3R1 (UniProt P27986), the log2 fold change is 0.039 (inactive).
The same measure, in the same setting: to PKN1 isoform 2 (UniProt Q16512) belongs 0.009 (inactive); to PTPN2 (UniProt P17706), -0.001 (inactive); to PIK3R2 (UniProt O00459), -0.001 (inactive).
As for PIK3CB (UniProt P42338), the log2 fold change was -0.032 (inactive).
In the case of PRMT7 (UniProt Q9NVM4), the log2 fold change was -0.011 (inactive).
Take PRKCSH (UniProt K7ELL7): the log2 fold change was 0.024 (inactive).
On to PHGDH (UniProt O43175), for which the log2 fold change was 0.018 (inactive).
Consider PRKACB isoform 2 (UniProt P22694), for which the log2 fold change is -0.063 (inactive).
Turning to PTP4A1 (UniProt Q93096), the log2 fold change is 0.011 (inactive).
With PIP5K1A (UniProt Q99755), the log2 fold change was 0.032 (inactive).
For PFAS (UniProt O15067), the log2 fold change was 0.01 (inactive).
For the target PIGO (UniProt Q8TEQ8), the log2 fold change is 0.013 (inactive).
Consider PRKCSH (UniProt P14314), for which the log2 fold change is 0.008 (inactive).
As for PCBP3 (UniProt P57721), the log2 fold change was 0 (inactive).
Regarding POGK (UniProt Q9P215), the log2 fold change was 0.007 (inactive).
Consider PMPCA (UniProt Q10713), for which the log2 fold change is 0.187 (inactive).
Turning to PLIN2 (UniProt Q99541), the log2 fold change was -0.153 (inactive).
On the same count and under the same terms, to POLR2M (UniProt P0CAP2) belongs 0.007 (inactive).
Turning to PDCD6IP (UniProt Q8WUM4), the log2 fold change was 0.06 (inactive).
As to PCF11 (UniProt O94913), the log2 fold change is -0.029 (inactive).
On to PLXND1 (UniProt Q9Y4D7), for which the log2 fold change was 0.014 (inactive).
For PPP4R2 (UniProt Q9NY27), the log2 fold change is -0.042 (inactive).
